In all, about 9,900 sequences were measured (“r (bound/input frequency ratio)”: median about 0.7, highest 2% from about 6.5 on). This is one part of a sample in which the highest values are shown more often than they occur.

Sequences and labels used below:
B1: ENSMUSG00000034801.21|Sos2 (ssRNA)
RNA: GGGAGUUCUACAGUCCGACGAUCGCUUCGAUAUCCGCAUGCUAGCCCUCUCCACGGAUUCCACGCAGCUGUCACUUGCUCAGCUCCAGUCACAGCAGCCUUGCUCAUCUUCCAGCUCCUCCUGUCCCACCAAGGCAGAAUUCAAGCCCUCUCUUACCAAAGCUGCCACCAAAGACUUACAAACGGGAGCUUUCCCACCCGCCACUGUAUAGACUGCCUCUGCUGGAAAAUGCAGAAACUCCUCAAUGACCUUGGCCAUAUGUAGUCAUUGACACUGGAAUAGUAUUUGUAAAGGUUUUUAAUUCUCUUGCGGUCGCACUAGUGUGGAAUUCUCGGGUGUCAAGG
B2: ENSMUSG00000042529.183|Kcnj12 (ssRNA)
RNA: GGGAGUUCUACAGUCCGACGAUCGCUUCGAUAUCCGCAUGCUAGUUUAAUCUUUCCCUACUGCCCUAAGUCCACUCAUGAAGCUCCCCAGGCCCUUCUGAGAUUGCAGAGGCUGCUUGCUCAUAGCCAUGACCCUGCCUGCUUUUGUCCCACACUGCUGGGGCAGGAUGAUGAAGCCCUGCUGGUCCCAGCCAGUCAUCUCCUGCUGGAAGGCAGAGUCUAGGGGAGAAGAGAAACACCCCCACCCCCACCCCUAUCCCGCACCAGCCCCCUGCCACCAUAGAGAUAGACCAGAGAAAUGUCACUCUUGCGGUCGCACUAGUGUGGAAUUCUCGGGUGUCAAGG
B3: ENSMUSG00000061578.815|Ksr2 (ssRNA)
RNA: GGGAGUUCUACAGUCCGACGAUCGCUUCGAUAUCCGCAUGCUAUGGGACUCUUUUUAUGAGGAACCAGUCCUGUUGAAUCGGGGUGCUCUGUAUUAGUUAUUUUUGUAACUUGUGAUUGUAACCAAAUGCCCGAUAGAAACAGCAUUCUGGCUCACAGUUUCAAAGGGCUCAGUCCAUAGCUGCCUGACUCUGUGUUUCUAGGCCUUUCUUGAGGCAAGUGUUCAUCAUGAUAGUGUGAGGGUGAGGAGGAGUUUCUUCAUGGCAAACAGGAAGCAAAGAGCAAUACAGGAAAAGGUCAGGGGCUCUUGCGGUCGCACUAGUGUGGAAUUCUCGGGUGUCAAGG
B4: ENSMUSG00000061578.1222|Ksr2|31:35;225:229 (ssRNA)
RNA: GGGAGUUCUACAGUCCGACGAUCGCUUCGAUAUCCGCAUGCUAGAAUGAGCCGCUGGGAUAUUGACAUGGAGAACACAUGAUGGAAAAAGCCUCCACACCCAACAUAACUCUCCAGAGAGAUAUUGAAAGUGAUGGGCAGAGAGUCUGACAAUGACCCAGGGGUCAUUGUGAGUCCUAGGCUGAAUCUGUAAUGGGGUCCAAAGUGCAGGAGAGACUGCAUUCACCUUGUUGGUGGGGUGGGGCUUCUUUCAUUACUUUAAGUAUCUCAUACGGCUUGAGGCAUGGGAAACAGCACCUUGUCUCUCUUGCGGUCGCACUAGUGUGGAAUUCUCGGGUGUCAAGG
B5: ENSMUSG00000022095.104|Fam160b2 (ssRNA)
RNA: GGGAGUUCUACAGUCCGACGAUCGCUUCGAUAUCCGCAUGCUAGCUGUUGCAAAAUUCCCAACUGCCUCCUGGCAGAGGCCCAAAGUAUGCUCUGCGCCCAGGCGGGGGCAGCUGCUAACAAGAGCCCUGGCGCAGCUGCAGCCAGGGCAGGCGAGAGCCUUGGAGCUGGGUGCCAGGCUCCAGCUCCAGCUCCAGCUGGUUCCUCUCUGGCGCCUUCUGAACCCGUCUCAGCAAGUCCGAAACACCUGGGCAGAGAGGUCAUUGACCAGGGAUGGGGGCCCUUGCCCUCUGAAUCCUGCCCACUCUUGCGGUCGCACUAGUGUGGAAUUCUCGGGUGUCAAGG
B6: ENSMUSG00000061578.919|Ksr2|82:86 (ssRNA)
RNA: GGGAGUUCUACAGUCCGACGAUCGCUUCGAUAUCCGCAUGCUACAAUUCUACCCAUGACAGACAUGUCCCAUCCAUGAGCCCAGAUAGUCAAAGACUUCAGCACAAGGGUGUUUAGAGUAGGCACACACGAAGUAUCAAUAAGGUUAUUGAGAUGAGGAUUUAGAAAGAUCCAUGUAUAAAAGGUCUAGAAGGAUGAAGAUCUAAAACAAGAAGACUGCAUGUUAACGCUCCUGCCACUGUUGCCCCUUCCUUUACCCUUGGCAGACAUUGCUAAUCAAUCUCAGCACAGUUUCCAACCACAGCUCUUGCGGUCGCACUAGUGUGGAAUUCUCGGGUGUCAAGG
B7: ENSMUSG00000061578.806|Ksr2 (ssRNA)
RNA: GGGAGUUCUACAGUCCGACGAUCGCUUCGAUAUCCGCAUGCUACCUCUCUCCAAUCUUUACCUUUGCCUCUACUAGAUGAUCUUGCAUCUGUCUUUGUGGGACUCUUUUUAUGAGGAACCAGUCCUGUUGAAUCGGGGUGCUCUGUAUUAGUUAUUUUUGUAACUUGUGAUUGUAACCAAAUGCCCGAUAGAAACAGCAUUCUGGCUCACAGUUUCAAAGGGCUCAGUCCAUAGCUGCCUGACUCUGUGUUUCUAGGCCUUUCUUGAGGCAAGUGUUCAUCAUGAUAGUGUGAGGGUGAGGAGCUCUUGCGGUCGCACUAGUGUGGAAUUCUCGGGUGUCAAGG
B8: ENSMUSG00000043670.134|Diras1 (ssRNA)
RNA: GGGAGUUCUACAGUCCGACGAUCGCUUCGAUAUCCGCAUGCUACCUGGCCACCCCGAGUACCACCUCUGGAAUAGCAGACGCCCACAGCACAAGCCCAGGACUGUCCCUUCAGGGGAGGCACACUGGAACCCUGAACUUGGAGUGUGGAGUGGCUGCCUGGACACUGCCCACCUGGACACCAGCCUUCUGCUGAGAUAGAGACCUUGGCACAGUGGCACCUCGACAGCCACCCCGACUGGGGGUUUGGGGUGCUGAGGGUGGGGUGCCCAGCUGAGAGUCUAUCAGCAAAGUCCCUGUGUGCGCUCUUGCGGUCGCACUAGUGUGGAAUUCUCGGGUGUCAAGG
B9: ENSMUSG00000058297.456|Spock2|123:127 (ssRNA)
RNA: GGGAGUUCUACAGUCCGACGAUCGCUUCGAUAUCCGCAUGCUAUCACACAGGUCAGAUUAUUGUCGGUCCUGCGGGCCUCAUCCUUGAAUAAGCUGCCUGCCCAGUUCCUCCAUCCGUGUUCCUGCCUGCUCCCGUUCCCUUGUUGCGGGCAGGAGAGGUAGGGCACACAUGGAAAGAGUUCAACCAAAUUACGGCAGCACCACAUCUUGCCGAGCCCUGGAGCUGCCCUACUAAGAGCCUCCUUAGCCCUGGGUGCUGGGAAGGAUGGUGUACGUUGGGGAAGUUUGAGGUUGGAGAGAGUACUCUUGCGGUCGCACUAGUGUGGAAUUCUCGGGUGUCAAGG

The target in the test is TDP-43 (Homo sapiens, UniProt Q13148 1-414). The experiment in a line: RNA Bind-n-Seq with designed 260-mer pool; 25 mM Tris-HCl, 150 mM KCl, 3 mM MgCl2, BSA (printed 500 mg/mL), 20 units/mL SUPERase IN; pH not stated; 500 nM RNA pool, 1 h, 4 C; TDP-43 5, 50, 500 nM; high values mean tight binding. As to conditions: protein: recombinant; tags: SBP (GST cleaved off with PreScission; pGEX-GST-SBP). In a few lines: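 Recombinant SBP-tagged TDP-43 at 5, 50 or 500 nM was captured on streptavidin beads, then incubated 1 h at 4 °C with 500 nM of an in vitro-transcribed 260-nt 3′ UTR oligo pool in 25 mM Tris-HCl, 150 mM KCl, 3 mM MgCl2, BSA and SUPERase IN. Bound RNA was washed, eluted with biotin, reverse transcribed, PCR-amplified and sequenced. Binding is R, each oligo's mapped-read-normalized abundance in the bound sample divided by its abundance in input. Duplicates used two independent protein batches.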
Chain of TDP-43 (Q13148 whole entry): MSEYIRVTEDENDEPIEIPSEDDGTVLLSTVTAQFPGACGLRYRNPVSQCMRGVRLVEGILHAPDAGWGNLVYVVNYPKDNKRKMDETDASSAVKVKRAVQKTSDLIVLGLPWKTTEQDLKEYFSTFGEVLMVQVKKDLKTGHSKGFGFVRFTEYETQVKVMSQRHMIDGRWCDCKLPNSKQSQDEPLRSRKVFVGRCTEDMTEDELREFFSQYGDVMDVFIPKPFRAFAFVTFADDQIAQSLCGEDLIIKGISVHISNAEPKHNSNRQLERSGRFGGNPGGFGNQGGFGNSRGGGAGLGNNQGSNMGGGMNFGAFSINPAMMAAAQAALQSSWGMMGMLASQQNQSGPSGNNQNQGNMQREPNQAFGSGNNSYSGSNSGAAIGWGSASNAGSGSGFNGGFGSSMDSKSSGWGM
For the molecule B1, the binding signal is 1.01 R (bound/input frequency ratio).

In the case of B2, the binding signal was 1.85 R (bound/input frequency ratio).

Consider B3, for which the binding signal is 2.37 R (bound/input frequency ratio).

B4: the binding signal is 0.49 R (bound/input frequency ratio).

Take B5: the binding signal was 0.438 R (bound/input frequency ratio).

In the case of B6, the binding signal was 0.397 R (bound/input frequency ratio).

As to B7, the binding signal is 0.325 R (bound/input frequency ratio).

As for B8, the binding signal was 0.868 R (bound/input frequency ratio).

For B9, the binding signal was 0.829 R (bound/input frequency ratio).

Source of the values: publication PMC12864922, “TDP-43 directly inhibits mRNA accumulation in neurites through modulation of mRNA stability”.
